# Assay outcomes as filed in PubChem.
# An excerpt weighted towards active compounds, which were near 0.82% of everything screened.
# DUSP3 inh: inhibitors of human VHR1 phosphatase (DUSP3). recombinant VHR phosphatase, pNPP absorbance. inhibition, % at 13.3 µM. 290,000 compounds, 0.52% hits; in the data active means inhibition above about 50%
# Target sequence (P51452 whole entry, looked up): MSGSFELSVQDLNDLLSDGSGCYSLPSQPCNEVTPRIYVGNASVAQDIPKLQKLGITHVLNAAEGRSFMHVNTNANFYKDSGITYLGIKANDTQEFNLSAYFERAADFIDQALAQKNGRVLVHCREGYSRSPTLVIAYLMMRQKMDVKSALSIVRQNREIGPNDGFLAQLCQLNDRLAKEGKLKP
# TcdB inh: TcdB glycohydrolase inhibition | TcdB glycohydrolase enzymatic assay, plate reader | AID 652162 | inhibition, % at 9.99 µM | 350,000 compounds, 0.24% hits; in the data active means inhibition above about 10%
# PrPC TRFRET: inhibitors of human cell surface prion protein PrPC. inhibition, % at 13.8 µM. TR-FRET read-out. AID 720596. P04156. 370,000 compounds, 0.43% hits; in the data active means inhibition above about 24%
# A number is an active result; – = inactive; · = no result shown.
SMILES,DUSP3 inh,TcdB inh,PrPC TRFRET
CN(Cc1ccccc1)C(CNS(=O)(=O)c1ccccc1)c1ccccc1 (configuration not stated),·,–,–
O=C(Nc1ccccc1)N1C[C@@H]2[C@H](c3ccccc31)[C@H](CO)N2Cc1cocn1,·,–,·
COc1cccc(S(=O)(=O)N2CC3(CN[C@@H](CO)c4[nH]c5cc(OC)ccc5c43)C2)c1,·,–,·
O=C(Cc1ccncc1)Nc1ccc2c(c1)[C@H]1C[C@H](CC(=O)N3CCCCC3)O[C@@H](CO)[C@H]1O2,·,–,·
CCOc1cc(/C=C\c2nc(O)c([N+](=O)[O-])c(=O)[nH]2)ccc1OC(C)C,–,–,–
Cc1ccc(C(=O)OCC(=O)c2cc(C)n(CC3CCCO3)c2C)cc1 (configuration not stated),–,16,–
Cc1ccsc1/C=N/NC(=O)c1nnn(-c2nonc2N)c1C,56.2,–,–
O=C(CSc1ncnc2ccccc12)Nc1ccc(N2CCOCC2)cc1,–,·,·
Cc1ccc(CNC(=O)CN2C(=O)NC(C)(c3ccccc3Cl)C2=O)cc1 (configuration not stated),53,–,–
CO[C@H]1CN(C)C(=O)c2cc(NC(=O)CC(F)(F)F)ccc2OC[C@H](C)N(S(=O)(=O)c2cn(C)cn2)C[C@H]1C,·,–,·
N#CC(C(=O)CCN1C(=O)C2CC=CCC2C1=O)c1nc2ccccc2[nH]1 (configuration not stated),–,·,–
Cc1cccc(C)c1Nc1n[nH]c(=S)s1,·,–,–
CNC(=O)C[C@@H]1CC[C@@H]2[C@@H](COc3ccc(NC(=O)Nc4ccccc4)cc3C(=O)N2C)O1,·,–,·
CN(CCN1CCc2ccccc2C1)Cc1nc(-c2ccc3c(c2)OCO3)no1,–,–,–
C[C@H]1CN([C@@H](C)CO)C(=O)c2cccc(NC(=O)Nc3ccc(F)cc3)c2O[C@H]1CN(C)S(=O)(=O)c1ccccc1,·,–,·
C[C@@H]1CN([C@@H](C)CO)C(=O)c2cc(C#CCN(C)C)cnc2O[C@H]1CN(C)C(=O)CCN1CCCCC1,·,–,·
COc1ccc(N(C(=O)c2cccnc2)S(=O)(=O)c2ccc(F)cc2)cc1,53,–,–
COc1ccc(CN(C)C[C@@H]2OCCCC[C@@H](C)Oc3ccc(NC(=O)NC4CCCCC4)cc3C(=O)N([C@@H](C)CO)C[C@H]2C)cc1,·,–,·
COc1cc(Cl)ccc1OCc1cc(C(=O)N2C[C@H]3CC[C@H]2C3)no1,53,–,–
O=C(N/N=C/c1cccc([N+](=O)[O-])c1O)c1cccs1,56.2,–,–
CCc1cc(C(=O)N2CCCC(CCC(=O)N3CCN(c4ccccn4)CC3)C2)no1 (configuration not stated),–,–,–
CN(C(=O)COc1cc(=O)n(C)c2ccccc12)c1ccc(Cl)cc1,–,–,–
CCn1c(NC(=O)c2cccc(Cn3cc(Cl)cn3)c2)nc2ccccc21,51,–,–
OCCN(Cc1nc(-c2ccc3c(c2)OCO3)no1)Cc1cccs1,57.8,–,–
CCC(=O)N1CC2(C1)CN(C(=O)CC)[C@H](CO)c1[nH]c3cc(OC)ccc3c12,·,–,·
SMILES,DUSP3 inh,TcdB inh,PrPC TRFRET
CN(C)C(=O)C[C@H]1C=C[C@@H](NC(=O)C2CC2)[C@H](CO)O1,·,–,·
COc1ccc(C(=O)NC(CC(=O)O)c2cc([N+](=O)[O-])ccc2Cl)c(SC)c1 (configuration not stated),–,34,–
CC(=O)c1c2c3c(cccc3n(C)c1=O)C(=O)c1ccccc1-2,53.9,·,·
Cc1cc(C)nc(N2CCCC(C(=O)NC3CC3)C2)n1 (configuration not stated),53,–,–
CCCNC(=O)C[C@H]1C[C@H]2c3cc(NC(=O)NC4CCCC4)ccc3O[C@H]2[C@@H](CO)O1,·,–,·
Nc1c(C(=O)Nc2ccc3c(c2)OCCO3)nnn1Cc1ccc(Cl)cc1,·,–,–
Cc1cc(C)nc(NC(N)=NC(C)c2ccccc2)n1 (configuration not stated),–,–,–
O=C(O)c1ccc(S(=O)(=O)N(Cc2ccccc2)Cc2ccccc2)cc1,–,–,–
COc1ccc2nc(C)cc(SCC(=O)N/N=C/c3ccco3)c2c1,–,–,–
CC=Cc1ccc2n(c1=O)C[C@H]1[C@H](CO)[C@@H](C(=O)NCc3ccccc3)N(CC)[C@@H]21 (mixture of isomers),·,–,·
O=C1OCC2OC(O)C(O)C(O)C2OC(=O)c2cc(O)c(O)c(O)c2-c2c(O)c(O)c3oc(=O)c4c(c(O)c(O)c5oc(=O)c2c3c54)-c2c1cc(O)c(O)c2O (configuration not stated),121,·,·
CO[C@@H]1CN(C)C(=O)c2cc(NS(=O)(=O)c3ccc(F)cc3)ccc2OC[C@H](C)NC[C@H]1C,·,–,·
CC(=O)NC(c1ccc(C)cc1)c1cc(Cl)c2cccnc2c1O (configuration not stated),–,–,–
COc1ccc(CN2CCN(Cc3cc4ccccc4o3)CC2CCO)cc1C (configuration not stated),59,–,–
CCCC(CCC)c1nnc(NC(=O)c2ccco2)s1,60,–,–
O=C(O)c1ccc(Nc2nc(-c3cccnc3)cs2)cc1,53.0,–,–
C[C@H]1CN([C@@H](C)CO)C(=O)Cc2cc(NC(=O)Nc3ccc4c(c3)OCO4)ccc2O[C@@H]1CN(C)S(C)(=O)=O,·,–,·
CC(C)NC(=O)N(C)C[C@@H]1Oc2ccc(NC(=O)CCCCCC(=O)Nc3ccccc3N)cc2C(=O)N([C@H](C)CO)C[C@H]1C,·,–,·
CCCN(CC1CC1)C(=O)CSc1nnc(-c2ccco2)n1N,–,·,·
CN(C)c1ccc(NC(=O)/C=C/c2c(Cl)cccc2Cl)cc1,–,13,–
C[C@H]1CN([C@@H](C)CO)C(=O)Cc2cc(NS(C)(=O)=O)ccc2O[C@@H]1CN(C)S(C)(=O)=O,·,–,·
O=C(COc1ccccc1)N=C1SC2CS(=O)(=O)CC2N1c1ccc(F)cc1 (configuration not stated),54.2,–,–
O=C(ONc1ccc(N=NC(=O)c2ccccc2O)cc1)c1ccccc1,52,·,–
COc1ccc(N2C(=NC(=O)C3CCCO3)SC3CS(=O)(=O)CC32)cc1 (configuration not stated),55.6,–,–
O=c1[nH]c(/C=C\c2ccc(O)cc2)nc(O)c1[N+](=O)[O-],–,16,–
SMILES,DUSP3 inh,TcdB inh,PrPC TRFRET
COc1ccc(CNC(=O)Cc2cn(C)c3ccccc23)c(OC)c1,–,27.5,–
O=C(N/N=C/c1ccc([N+](=O)[O-])cc1)c1cccs1,–,–,–
O=S(=O)(Nc1ccc2cn[nH]c2c1)c1ccc(C(F)(F)F)cc1,·,–,–
COc1ccc2c(COC(=O)CNC(=O)C34CC5CC(CC(C5)C3)C4)cc(=O)oc2c1,51,–,–
CCN1[C@@H]2c3ccc(-c4ccccc4OC)c(=O)n3C[C@@H]2[C@@H](CO)[C@@H]1C(=O)NCc1ccc(F)cc1,·,–,·
O=C(Cn1c(=O)[nH]c2ccccc2c1=O)N1CCN(Cc2ccc3c(c2)OCO3)CC1,–,–,–
CCCNC(=O)N1CC2(CCN(Cc3cccnc3)CC2)c2c(n(C)c3cc(OC)ccc23)[C@@H]1CO,·,–,·
C[C@H](CO)N1C[C@H](C)[C@H](CN(C)Cc2ccncc2)Oc2c(NS(=O)(=O)c3cn(C)cn3)cccc2C1=O,·,–,·
